Out of some 96,000 compounds screened, about 20,000 (21%) were called active. The list is a sample of the results. Values without a mark were called inactive.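 How the source made its calls: active means CYP2C19 inhibition above a set limit at 5 µM in the primary screen (cut at about 50% in these data); inactive means the rest.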
Biological target: Cytochrome P450 2C19 (Homo sapiens) (UniProt P33261)
Assay: blockers of cytochrome P450 2C19 activity – biochemical, luminescence, ADME assay, primary screen (AID 778);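 further: plate controls were negative control wells for no effect and 2.5 mM tranylcypromine positive control for full effect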
Details: CYP2C19 Supersomes, luciferin-H EGE luminescence, 30 min; at 5 µM; hits give high values

Chain of Cytochrome P450 2C19 (Homo sapiens) (P33261 whole entry, looked up): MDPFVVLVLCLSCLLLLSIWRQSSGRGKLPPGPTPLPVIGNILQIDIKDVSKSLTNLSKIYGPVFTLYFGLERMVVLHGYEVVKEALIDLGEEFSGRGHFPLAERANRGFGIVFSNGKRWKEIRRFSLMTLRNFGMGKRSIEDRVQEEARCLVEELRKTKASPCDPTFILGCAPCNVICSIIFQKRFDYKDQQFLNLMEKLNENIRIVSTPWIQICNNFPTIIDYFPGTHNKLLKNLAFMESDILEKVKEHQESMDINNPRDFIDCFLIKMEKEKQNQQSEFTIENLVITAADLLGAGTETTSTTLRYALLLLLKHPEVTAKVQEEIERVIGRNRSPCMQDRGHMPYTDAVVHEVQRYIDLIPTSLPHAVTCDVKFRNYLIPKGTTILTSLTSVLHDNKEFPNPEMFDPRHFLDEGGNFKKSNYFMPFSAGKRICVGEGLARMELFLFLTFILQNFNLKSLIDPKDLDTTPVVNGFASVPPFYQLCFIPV

Compound | inhibition
COc1ccccc1Oc1ccc(S(=O)(=O)Nc2cccnc2)cc1 | 87.6% (active)
CCOc1cccc(C(=O)Nc2nnc(-c3cccs3)s2)c1 | 2.2%
CC(=O)c1cccc(NC(=O)Nc2ccc(C)cc2)c1 | -13.3%
CSc1ccccc1NC(=O)c1cc(C2CC2)on1 | 31.1%
CCCS(=O)(=O)C(=C1Nc2ccccc2N1)S(=O)(=O)CCC | 8.6%
CC(=O)NC(C)(C)C1CC=C(C)/C(=N\O)C1 (configuration not stated) | 2.5%
CCC1Oc2ccc(Cl)cc2N(CC(=O)O)C1=O (configuration not stated) | -3.7%
COc1ccc(CC(=O)c2ccc(O)cc2O)cc1OC | 88% (active)
O=C(O)C1CC=CCC1C(=O)Nc1ccccc1C(=O)N1CCN(c2ccccc2)CC1 (configuration not stated) | -10.7%
COc1ccc(-c2nc(SCC(=O)N3CCOCC3)n[nH]2)cc1 | 1%
CCOc1cc(-c2nc3cc(C)ccn3c2NCC2CCCO2)ccc1O (configuration not stated) | 2.7%
Cc1ccsc1C(=O)OCC(=O)c1cc(C)n(CC2CCCO2)c1C (configuration not stated) | 54.4% (active)
Cc1cc(NC(=O)c2cnn3cccnc23)n(-c2ccccc2)n1 | 25%
Cc1cccc(-n2ncc3c(N4CCc5ccccc54)ncnc32)c1 | 6.2%
CN(CC#CCC(c1ccccc1)c1ccccc1)C(C)(C)C | 46.1%
CCN1CCN(c2c(Cl)cccc2NC(=O)c2ccc(Br)o2)CC1 | 16%
Cc1ccnc(-n2sc3ccccc3c2=O)n1 | 9.8%
CCCCC(=O)N1CC2(C)CN(C(=O)CCCC)CC(C)(C1)C2=O | -1.6%
Cc1ccc(N(CC(=O)Nc2cc(C)cc(C)c2)S(=O)(=O)c2cccc3nonc23)cc1 | 14.2%
Cc1ccc(NC2=NC(c3ccccc3)n3c(nc(C)cc3=O)N2)cc1 (configuration not stated) | 42.1%
O=S(=O)(c1cnccc1N1CCN(/N=C/c2ccc(Br)cc2)CC1)N1CCCCC1 | -12%
O=C(c1ccccc1)N1CCN(C(=O)N2CCCCC2)CC1 | 39.7%
CCOC(=O)NNC(=O)c1ccc(Cl)cc1 | 6.6%
COc1ccc(N2C(=O)C3CCCN3C2c2cc(OC)c(OC)cc2OC)cc1 (configuration not stated) | -12.2%
COc1ccc2occ(C(=O)c3ccc(N=C(C)N(C)C)cc3)c2c1 | 30.2%

Compound | inhibition
CCOC(=O)c1c(N)c(C#N)nn1-c1ccccc1C(=O)OC | 25.3%
CCOC(=O)Cc1c(C)nc2c(C#N)c(C)nn2c1C | 12.9%
Cc1c(C(=O)NCC2CCCO2)sc2nc(-c3ccccc3)cn12 (configuration not stated) | 27.4%
CC(=O)Nc1ccc(S(=O)(=O)N2CCN(CCCOc3cc(C)ccc3C)CC2)cc1 | 84.1% (active)
CC(CNC(=O)c1ccc(Br)o1)NC(=O)c1ccc(Br)o1 (configuration not stated) | 10.7%
CC1(C)Cc2nc3sc4c(SCC(=O)NC(c5ccccc5)c5ccccc5)ncnc4c3cc2CO1 | 15.3%
CC(Sc1nnc(Cc2ccc([N+](=O)[O-])cc2)o1)C(N)=O (configuration not stated) | 16.6%
COC(=O)c1cccc(NC(=O)CSc2nc(C)cc(=O)[nH]2)c1 | 20.8%
Cc1nc(-c2ccccc2)sc1-c1nc(-c2ccccc2)ncc1S(=O)(=O)c1ccccc1 | 5.1%
O=c1[nH]c(CSc2ncc(-c3ccc(F)cc3)n2Cc2ccco2)nc2ccccc12 | 32%
CCOC(=O)C(C)Sc1nc2ccccc2c(=O)n1CC1CCCCC1 (configuration not stated) | 71.3% (active)
O=C(Nc1ccccc1)N(Cc1cccnc1)Cc1ccco1 | 76.4% (active)
COc1ccc(OCC(=O)OCC(=O)Nc2ccc(S(=O)(=O)N3CCCCC3)cc2)cc1 | 21.1%
CCSc1ccccc1C(=O)NCc1ccc(OC)cc1 | 96.2% (active)
CCCCN=C1N/C(=C\c2ccco2)C(=O)N1c1ccccc1 | 0.7%
O=C(NC1CCCCC1)C1CC(=O)N(CCc2ccccc2)C1 (configuration not stated) | -5.3%
CCn1c(=O)cc(OCC(=O)NCCCN2CCN(c3cccc(Cl)c3)CC2)c2ccccc21 | 26.7%
c1cncc(-c2nnc3n2C2(CCCCC2)Cc2ccccc2-3)c1 | 3%
CC(C)C(C)NC(=O)COc1ncnc2ccccc12 (configuration not stated) | 34.6%
C/C(CC(O)(/C=N/O)c1ccccc1)=N\O (configuration not stated) | -13%
Cc1ccc(S(=O)(=O)N2CC(=O)Nc3ccccc32)cc1C | 60.4% (active)
COc1ccc(CN2CCn3ncc(C(=O)Nc4ccc(Cl)cc4Cl)c3C2=O)cc1 | -8.8%
CCOc1ccc(OCC)c(NC(=O)C2CCN(S(=O)(=O)c3c(C)noc3C)CC2)c1 | 54.5% (active)
CCn1c2c(c3ccc(OC)cc31)CCCC2=O | 7.5%
CN(C)/C=C(\C#N)C(=O)c1cccnc1Oc1cccc(F)c1 | 40.5%

Compound | inhibition
Cc1ccc(C)c(NS(=O)(=O)c2cc(Br)cnc2N)c1 | 61.5% (active)
CCOc1ccc(NC(=O)C2CC(=O)N=C(N)S2)cc1 (configuration not stated) | -0.4%
CCn1nnc(NC(=O)c2cc(Cl)c(OC)c(Cl)c2)n1 | 61.3% (active)
O=C(O)CSCc1ccc(C(=O)O)o1 | -3%
CC(C)c1nc(N2CCOCC2)c(C#N)c2c1COC(C)(C)C2 | 55.5% (active)
N#C/C=C1\Sc2ccccc2C(=O)N1CC(=O)N1CCN(S(=O)(=O)c2ccccc2)CC1 | -22.8%
CCN1C(=O)/C(=C\N2CCOCC2)SC1=S | 10.7%
Cc1ccc(NC(=S)NCCN2CCOCC2)cc1 | 23%
O=C(CN1C(=O)CSc2ncccc21)N1CCOCC1 | 13%
O=C1C=C(c2ccc(Cl)cc2)C(=O)N1Nc1ccccc1 | 19.7%
CCOC(=O)N1CCN(C(c2cccnc2)c2ccc3cccnc3c2O)CC1 (configuration not stated) | 48%
CCOC(=O)N1CC=C2C(C#N)=C(N)C(C#N)(C#N)[C@H](c3cccs3)[C@H]2C1 | -4.5%
CN(C)Cc1c(C#N)c2ccccc2n1C | -0.3%
COc1ccc(NC(=O)C(NC(C)=O)C(=O)NCc2ccccc2Cl)cc1 (configuration not stated) | 12.9%
COc1cc(Cl)c(C)cc1NC(=O)CSc1nnc(-c2cccnc2)n1Cc1ccco1 | 60.5% (active)
O=C(NC1CCN(Cc2ccccc2)CC1)c1ccccc1F | 6.3%
COC(=O)c1ccc(NC(=O)C(C)N2C(=O)c3ccccc3C2=O)cc1 (configuration not stated) | 11.8%
Cc1cc(C)c(C#N)c(SCc2ccc3c(c2)OCO3)n1 | 96.5% (active)
CCOc1c2ccc(C(=O)NCc3ccc4c(c3)OCO4)cc2nn1C | 31.5%
Cc1ccc(C(=O)N2CCCCCC2)cc1Br | 26.6%
CCn1c(SCC(=O)Nc2ccc3c(c2)OCCO3)nc2c(c1=O)SC(C)C2 (configuration not stated) | 61.9% (active)
Cc1ccc(-n2c(=O)cc(N3CCN(Cc4ccccc4)CC3)[nH]c2=O)cc1 | 1.5%
CC(=O)Nc1ccc(N2CCOCC2)c(C(=O)Nc2cccc(C)c2)c1 | 53.3% (active)
c1ccc(CCc2nc(-c3ccncc3)no2)cc1 | 97.5% (active)
CN(C)C(CNC(=O)CCCOc1ccccc1)c1ccco1 (configuration not stated) | 84.2% (active)

Compound | inhibition
CCOc1ccccc1/C=c1\sc2nc(-c3ccco3)nn2c1=O | 15.4%
COc1cccc(N2CCN(C(=O)C3CCCN(S(=O)(=O)c4cnc[nH]4)C3)CC2)c1 (configuration not stated) | 25.3%
Cc1ccc(S(=O)(=O)NCc2cn3ccsc3n2)c(C)c1 | 11.3%
CC(C)C(=O)N1CCN(CCN=CC2=C(O)CC(c3ccco3)CC2=O)CC1 (configuration not stated) | 2.8%
CCCc1nc(-c2ccccc2O)n(-c2ccccc2)n1 | 34%
CCC(=O)c1ccc(OCC(O)CN2C(=O)NC(C)(C)C2=O)cc1 (configuration not stated) | 31.7%
COc1ccc(CNC2CCCCC2)cc1 | 69.4% (active)
CCCc1cc(=O)[nH]c(SCC(=O)c2cc(C)n(CCC)c2C)n1 | 29.3%
CCOC(=O)C1CCCN(C(=O)c2cncc(Br)c2)C1 (configuration not stated) | 82.7% (active)
COc1cc(C(=S)N2CCOCC2)cc(OC)c1OC(=O)c1cc([N+](=O)[O-])cc([N+](=O)[O-])c1 | -1.3%
CN(Cc1nc2ccccc2c(=O)[nH]1)Cc1cc(=O)oc2ccc3ccccc3c12 | 2.9%
Cn1c(SCC(=O)OC2CCCCC2)nnc1-c1ccc(S(=O)(=O)N2CCCC2)cc1 | 5.7%
CC1(C)CC(=O)NC=C(c2ccccc2)C1 | 23.8%
Cc1cc([N+](=O)[O-])c(N2CCC[C@@H]2C(=O)O)c([N+](=O)[O-])c1 | -5.1%
COC(=O)c1c(NC(=O)CSc2nncs2)sc2c1CCCCC2 | 82.9% (active)
Fc1c(F)c(C(F)(F)F)c(F)c(F)c1N1CCN(c2ccc3nnc(C(F)(F)F)n3n2)CC1 | 0.5%
O=C(Cn1cc(-c2nnnn2-c2ccc(Cl)cc2)c(=O)c2ccccc21)c1ccccc1 | -16.7%
CCN(CC)S(=O)(=O)c1ccc(N2CCOCC2)c(C(=O)O)c1 | 9.1%
O=C(Nc1cccc(-c2nc3ncccc3o2)c1)c1ccco1 | 5.2%
CCN(CC)C(=O)CSC1c2ccccc2C(=O)N1c1ccccc1 (configuration not stated) | 49.3%
Cn1nnnc1SCC(=O)N1CCN(Cc2ccccc2)CC1 | 38.9%
CCOc1cc(C(=O)Nc2ncccn2)cc(OCC)c1OCC | 7.1%
